Screens from PubChem.
A selection: hits, their analogues and other compounds. The true share with any hit is near 2.8%.
pPAFAH FP inh: pPAFAH (human) enzyme inhibition; inhibition, % at 3.39 µM; 1.5% of 330,000 active; AID 463082; Q13093; recombinant pPAFAH, FP-rhodamine probe fluorescence polarization;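 active = inhibition above the mean inhibition across the screen plus 3 SD, cut at about 25% in these data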;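 note: inhibitors block binding of the rhodamine activity-based probe so polarization drops; 0% = enzyme with DMSO and 100% = wells lacking pPAFAH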
Fam108B inh: blocks mouse Fam108B hydrolase in RBBP9 counter-screen; recombinant Fam108B, FP-Rh probe fluorescence polarization; inhibition, % at 9.51 µM; 0.33% of 300,000 active; AID 1947;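 active = inhibition above the screen mean inhibition plus 3 SD, computed separately per campaign, cut at about 18% in these data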;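 note: inhibitors lower polarization as less probe binds the enzyme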
PAFAH1B2 FP inh: inhibitors of human PAFAH1B2 | P68402 | recombinant PAFAH1B2, FP-rhodamine activity probe, fluorescence polarization | inhibition, % at 3.39 µM | 1.2% of 340,000 active | AID 492953;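 active = inhibition above the mean of all tested compounds plus 3 SD, cut at about 24% in these data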;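 note: 0% = enzyme with DMSO and 100% = wells lacking PAFAH1B2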
Target sequence (P68402 whole entry, looked up): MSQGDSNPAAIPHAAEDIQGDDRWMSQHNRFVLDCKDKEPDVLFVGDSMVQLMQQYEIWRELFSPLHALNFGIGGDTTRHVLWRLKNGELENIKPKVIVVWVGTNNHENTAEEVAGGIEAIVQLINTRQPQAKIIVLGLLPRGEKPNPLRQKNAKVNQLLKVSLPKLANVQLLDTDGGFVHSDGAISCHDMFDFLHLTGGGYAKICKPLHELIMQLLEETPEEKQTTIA
PAFAH2 inh: PAFAH2 (human) inhibition; Q99487; recombinant PAFAH2, FP-rhodamine activity probe, fluorescence polarization; inhibition, % at 3.39 µM; 0.99% of 340,000 active; AID 492956;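 active = inhibition above the mean over all tested compounds plus 3 SD, cut at about 30% in these data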;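 note: inhibitors block probe labeling of enzyme so polarization drops; 0% = enzyme with DMSO and 100% = wells lacking PAFAH2 protein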
PME-1 inh: PME-1 (human) inhibition | Q9Y570 | recombinant PME-1, FP-Rh probe fluorescence polarization | inhibition, % at 5.9 µM | 0.53% of 320,000 active | AID 2130;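 active = inhibition above the campaign mean of all compounds plus 3 SD, cut at about 26% in these data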;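 note: competitive labeling of PME-1 active site by serine hydrolase directed probe; 0% = PME-1 with DMSO and 100% = wells lacking PME-1 enzyme; inhibitors block probe labeling so polarization falls and inhibition rises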
Target sequence (Q9Y570 whole entry, looked up): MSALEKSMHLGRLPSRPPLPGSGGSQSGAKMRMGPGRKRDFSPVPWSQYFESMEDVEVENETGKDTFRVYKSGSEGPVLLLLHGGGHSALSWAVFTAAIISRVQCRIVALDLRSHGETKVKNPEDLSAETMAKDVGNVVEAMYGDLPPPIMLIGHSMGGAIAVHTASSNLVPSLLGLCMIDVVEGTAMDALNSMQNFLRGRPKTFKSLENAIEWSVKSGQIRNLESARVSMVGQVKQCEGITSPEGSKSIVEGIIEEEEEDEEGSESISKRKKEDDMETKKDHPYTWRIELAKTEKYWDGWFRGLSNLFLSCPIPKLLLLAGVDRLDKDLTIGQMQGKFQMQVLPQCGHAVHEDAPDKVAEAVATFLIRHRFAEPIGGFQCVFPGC
PAFAH1B3 FP inh: blocks human PAF acetylhydrolase 1B catalytic subunit 3; Q15102; recombinant PAFAH1B3, FP-rhodamine probe, fluorescence polarization; inhibition, % at 3.39 µM; 0.28% of 340,000 active; AID 492972;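 active = inhibition above the screen-wide average of all tested compounds plus 3 SD, cut at about 25% in these data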;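 note: 0% = enzyme with DMSO only and 100% = wells lacking PAFAH1B3 protein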
The depositor's hits bear a star; nt = not tested or not shown; ! = repeats disagree.

SMILES | pPAFAH FP inh | Fam108B inh | PAFAH1B2 FP inh | PAFAH2 inh | PME-1 inh | PAFAH1B3 FP inh
CC1CN(Cc2cc(=O)oc3cc(O)ccc23)CC(C)O1 (centres undefined) | 2 | -1 | 4 | 9 | -4 | 2
O=S(=O)(Nc1ccc(-n2cnnn2)cc1)c1cccc(Cl)c1 | nt | nt | 8 | -2 | nt | 2
O=c1cc(CO)occ1OCc1ccccc1 | 0 | 1 | 9 | 5 | 0 | 8
CNCc1ccccc1Sc1cc(O)ccc1O | 25* | 4 | 1 | 1 | -3 | 5
COc1ccc(-c2oc(=O)c3cc(OC)c(OC)cc3c2-c2ccc3c(c2)OCO3)cc1 | 27* | nt | 0 | -6 | nt | -7
Cc1ccc(S(=O)(=O)NCC(=O)OCCOc2ccc(Br)cc2)cc1 | 13 | nt | 30* | -2 | nt | 12
COc1ccc(-c2nnc(C)c3nocc23)cc1 | 25* | -12 | -2 | 0 | -5 | 0
Cc1cc(C)n(CCNc2nc3nonc3nc2N2CCCCC2)n1 | 28* | -2 | 5 | -1 | -12 | 0
CC(C)(C)c1ccc(C(=O)NN2C(=O)CSC2=S)cc1 | 8 | -4 | 25* | -11 | -9 | -2
NC(=O)CSc1ccc(Br)cc1 | 1 | -3 | 50* | -6 | -4 | 3
O=C(CN1C(=O)NC2(CCCc3ccccc32)C1=O)NC1CCCCC1 (centres undefined) | -2 | -1 | 1 | 1 | 1 | 10
Cc1ccc(NC(=O)COC(=O)CC2CCCC2)cc1Cl | 18 | 1 | -4 | 68* | -4 | 7
O=S(=O)(Nc1ncccn1)c1ccc(NC(=S)NCCc2ccc(Cl)cc2)cc1 | 1 | 2 | 44* | 0 | -2 | -3
Cc1cc(C)nc(SCc2ccc(C(=O)N/N=C/c3ccc(C(=O)O)cc3)cc2)n1 | 3 | -4 | -3 | -4 | -14 | 10
CC(Sc1ccc(Cl)cc1)C(=O)Nc1ccc(S(=O)(=O)N2CCOCC2)cc1 (centres undefined) | 9 | -3 | 31* | 3 | -2 | 13
Cc1nc2c(C(=O)NCc3ccccc3)c[nH]n2c(=O)c1Cl | 13 | -1 | 9 | 8 | 8 | -3
CC(=O)Nc1ccc(Nc2nc(C)c([N+](=O)[O-])c(Nc3ccccc3)n2)cc1 | 17 | 12 | 3 | 6 | 30* | 14
Cn1ccnc1C(=O)c1cc(SCC(=O)NCc2ccccc2)nc2ccccc12 | -1 | -2 | 2 | -1 | 1 | 5
O=Cc1cc(N=Nc2ccccc2Cl)ccc1O | 28* | 9 | 9 | 10 | 3 | 13
Brc1ccc(CNc2ccc3ncccc3c2)cc1 | nt | nt | 51* | 0 | nt | 4
CCn1c(SCC(=O)Nc2oc(-c3ccccc3)c(-c3ccccc3)c2C#N)nnc1-c1ccco1 | 21 | 9 | 25* | 11 | 5 | 9
Cc1[nH]c2ccc(C(=O)OC(C)C(=O)NC3(C#N)CCCCC3)cc2c1C (centres undefined) | 5 | -1 | 3 | 13 | -1 | 0
CC1CCCN(S(=O)(=O)c2ccc(NC(=O)[C@@H]3CCCN3C(=O)c3cccs3)cc2)C1 (some centres undefined) | 30* | nt | 1 | -2 | 4 | 11
N#Cc1c(-c2c(Cl)cccc2Cl)noc1/C=C/Nc1ccc(C(=O)O)cc1 | 25* | 9 | -2 | 22 | 3 | -8
O=C(c1ccc(-c2ccccc2Cl)s1)N1CCOCC1 | 4 | -3 | 3 | 8 | 1 | 8
SMILES | pPAFAH FP inh | Fam108B inh | PAFAH1B2 FP inh | PAFAH2 inh | PME-1 inh | PAFAH1B3 FP inh
CC(=O)N1c2ccc(S(=O)(=O)NCCc3ccc(Cl)cc3)cc2CC1C (centres undefined) | 30* | 0 | 16 | -2 | 2 | -3
O=C(COC(=O)c1cccnc1)NC1CCCc2ccccc21 (centres undefined) | nt | nt | 0 | 3 | nt | 1
COc1cc(NC(=O)C2C3CCC(O3)C2C(=O)O)cc(OC)c1 (centres undefined) | 3 | 2 | 1 | -1 | -4 | 11
COC(=O)c1ccc(C(=O)OC)c(NC(=O)COc2ccccc2OC)c1 | 8 | -1 | 0 | 2 | -1 | 11
COc1ccc(C2(c3ccc(OC)cc3)NC(=O)N(CC(=O)Nc3cc(C)ccc3OC)C2=O)cc1 | 0 | -6 | -4 | -4 | -11 | -3
CC(C)(C)NC(=O)COC(=O)c1ccc(Cl)nc1 | 6 | 7 | -3 | 2 | -4 | -1
Cc1ccc(NC(=S)NNC(=O)c2ccc(N3CCOCC3)c([N+](=O)[O-])c2)cc1C | 26* | 1 | 4 | 12 | 10 | 14
COC(=O)c1sc(-c2ccc(Cl)cc2)cc1NC(=O)COCC(=O)O | 15 | -6 | 43* | 1 | -12 | 3
Cc1ccc(NC(=O)CCN2C(=O)c3cccc([N+](=O)[O-])c3C2=O)c(Br)c1 | 3 | 0 | 1 | 2 | 1 | 11
O=C(c1ccc2c(=O)n(Cc3ccccc3)c(=S)[nH]c2c1)N1CCOCC1 | 8 | 0 | 11 | 19 | 1 | 7
O=S(=O)(CCN1CCCCC1)CCS(=O)(=O)CCN1CCCCC1 | nt | nt | -4 | 3 | nt | 3
Cc1ccc2nc(-c3ccc(-c4cccc(Cl)c4)cc3)c(NCc3ccccc3)n2c1 | 13 | 6 | 5 | 24 | 2 | 5
O=C(O)c1cc(-c2ccccc2Cl)n(-c2ccccc2)n1 | 4 | 0 | 29* | -7 | -1 | 6
COc1ccc(Nc2nc(NN)nc(C)c2[N+](=O)[O-])cc1 | 9 | 9 | 15 | -1 | 29* | 11
COc1ccc(CCC2(C)NC(=O)N(C(C)C(=O)Nc3ccccc3F)C2=O)cc1 (centres undefined) | 4 | nt | 2 | 8 | 4 | 4
CC1(C)N=C(N)N=C(N)N1c1cccc(C#N)c1 | nt | nt | 4 | 5 | nt | 11
CCCCC1=CC2=CC(=O)C(C)(OC(=O)c3ccco3)C(=O)C2=CO1 (centres undefined) | 48* | 3 | nt | nt | 3 | nt
Nc1c(C(=O)OCC(=O)Nc2ccc(Cl)cc2[N+](=O)[O-])[nH]c(=O)[nH]c1=O | 33* | 1 | 1 | -4 | 3 | 2
COc1ccc(Cl)cc1S(=O)(=O)N1CCC(C(=O)NC2CCCC2)CC1 | -4 | -3 | -7 | -1 | 4 | 3
COc1ccc(NC(=S)Nc2ccc(OCc3ccccc3)cc2)c(OC)c1 | 6 | 2 | 5 | -2 | 7 | 5
COc1cccc2sc(Nc3nnc(-c4cccs4)o3)nc12 | 10 | 5 | -2 | 9 | 18 | 2
CC(C)(C)C(=O)NC(=S)Nc1cc(C(F)(F)F)ccc1N1CCOCC1 | 33* | 0 | 7 | 4 | -3 | 13
